Compound activity: PubChem BioAssay, National Center for Advancing Translational Sciences (NCATS)
Only some compounds are listed: those with a hit (about 9.3% of all), similar ones and a draw of the others.
Rab9 promoter act: activators of Rab9 promoter. Potency, µM (top dose mostly 9.22 µM), usual class: activators. Huh7 Rab9 promoter-luciferase reporter, luminescence, 24 h. 320,000 compounds, 2.8% hits. AID 485297; note: nearly all actives have a fitted effect of over 60% in size
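Huh7 reporter line, Rab9 promoter upstream of luciferase. Compound exposure 24 h at 37 °C in reduced-serum medium with 10% FBS. Read-out: luminescence.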
ELG1 genotoxic: inducers of genotoxicity in HEK293T ELG1-luciferase cells; 330,000 compounds, 1.3% hits; HEK293T ELG1-luciferase reporter, luminescence, 16 h; AID 504466; Potency, µM (series often up to 46 µM), hits mostly activators; note: nearly all actives have a fitted effect of over 60% in size
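After overnight (16 hr) compound treatment at 37 °C, ELG1-luciferase HEK293T cells were lysed with ONE-Glo; luminescence quantified 30 min later at room temperature.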
ELG1 repair inh: ELG1-dependent DNA repair inhibition | HEK293T ELG1-luciferase reporter, luminescence, 16 h; DNA damage induced by 5-fluorouridine | Potency, µM (top dose mostly 46.1 µM), usual class: inhibitors | 330,000 compounds, 2.3% hits; note: nearly all actives have a fitted effect of over 55% in size
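Quantitative HTS, concentration-response format. 2,000 cells/well co-treated with 5-fluorouridine and compound, 16 hr in 5% CO2 at 37 °C; ONE-Glo luminescence read after 30 min.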
FLuc modulator: counter-screen for miR-21 project: firefly luciferase inhibitors or activators. purified FLuc, Km substrates, luminescence inhibition. 360,000 compounds, 6.9% hits. Potency, µM (highest dose often 57.5 µM), hits mostly inhibitors. AID 588342. P08659; note: nearly all actives have a fitted effect of over 55% in size
Target sequence (P08659 whole entry, looked up): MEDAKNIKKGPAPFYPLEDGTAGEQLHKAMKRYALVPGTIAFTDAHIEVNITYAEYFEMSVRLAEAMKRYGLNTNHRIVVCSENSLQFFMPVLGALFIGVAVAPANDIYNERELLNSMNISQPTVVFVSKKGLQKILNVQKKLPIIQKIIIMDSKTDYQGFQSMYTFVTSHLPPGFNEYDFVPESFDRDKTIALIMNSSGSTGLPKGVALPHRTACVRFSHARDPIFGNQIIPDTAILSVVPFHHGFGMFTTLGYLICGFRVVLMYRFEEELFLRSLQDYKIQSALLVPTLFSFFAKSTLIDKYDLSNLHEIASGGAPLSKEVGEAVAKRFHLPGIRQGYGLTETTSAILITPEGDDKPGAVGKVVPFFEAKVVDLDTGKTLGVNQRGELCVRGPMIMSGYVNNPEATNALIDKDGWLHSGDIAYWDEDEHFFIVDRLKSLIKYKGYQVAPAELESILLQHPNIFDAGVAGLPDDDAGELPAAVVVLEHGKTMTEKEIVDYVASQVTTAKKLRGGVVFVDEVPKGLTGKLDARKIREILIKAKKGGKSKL
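Purified P. pyralis luciferase (10nM final) with 10uM D-luciferin and 10uM ATP (Km levels) in 50mM Tris acetate pH 7.5, 10mM Mg acetate, 0.01% Tween-20, 0.05% BSA; qHTS 6-point titration, ~60 µM downward; luminescence read.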
NPC1 promoter act: activates the NPC1 promoter. Huh7 NPC1 promoter luciferase reporter, 24 h. Potency, µM (top dose mostly 9.22 µM), actives largely listed as activators. 320,000 compounds, 2.4% hits. AID 485313; note: nearly all actives have a fitted effect of over 60% in size
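Stable NPC1-promoter luciferase Huh7 line; cpd (DMSO) 24 h, 37 °C, 5% CO2; Amplite luciferase reagent 10 min RT; luminescence readout. qHTS format.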
SMN2 splice up: increases expression of the SMN2 splice variant. HEK293 SMN2-luciferase splicing reporter, luminescence, 30-36 h. Potency, µM (highest dose often 46.1 µM), hits mostly activators. 210,000 compounds, 2.8% hits; note: nearly all actives have a fitted effect of over 55% in size
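HEK293 cells carry an SMN2 minigene-luciferase reporter in which exon 7 inclusion puts luciferase in frame. Cells were seeded at 2000 cells/well, attached for 10-12 hours, then exposed to compounds for 30-36 hours at 37C before ONE-Glo luminescence.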
Numbers stand for hits; 0 = inactive; ? = inconclusive; - = not tested or not shown. Calls come from the whole dose curve; as a rule, active = well fitted curve in the direction sought with a large enough effect; inconclusive = small, poorly fitted or top-dose-only effect, or another doubt; inactive = no such curve, though single readings can be large; an effect the other way counts as inactive or inconclusive.

SMILES | Rab9 promoter act | ELG1 genotoxic | ELG1 repair inh | FLuc modulator | NPC1 promoter act | SMN2 splice up
O=C(O)c1cc(S(=O)(=O)Nc2cccc3ccccc23)c(Cl)cc1Cl | 0 | 0 | 0 | 0 | 0 | -
CC(C)CCN(C(=O)CCCSc1nc2ccccc2[nH]1)c1c(N)n(Cc2ccccc2)c(=O)[nH]c1=O | 0 | 0 | 0 | 0 | 0 | -
COc1ccccc1NC(=O)C(=O)NCCC1CCCCN1S(=O)(=O)c1ccccc1 (stereo unspecified) | 0 | 0 | ? | 0 | 0 | -
CCc1ccc2c(c1)c1nnc(NN)nc1n2CC | 0 | 0 | 16µM | 0 | 0 | 0
COc1ccc(Cn2c(CCC(=O)Nc3ccccc3OC)nc3cccnc32)cc1 | 0 | 0 | 0 | 0 | 0 | 0
CCOc1ncccc1C(=O)OCc1cc(=O)oc2c(C)c(C)ccc12 | 0 | 0 | 0 | 3µM | 0 | 0
CC(=O)c1ccc(S(=O)(=O)N2CCn3cccc3C2c2ccc(C)cc2)cc1 (stereo unspecified) | - | - | - | 0 | - | -
Cc1ccc(S(=O)(=O)Nc2nc3ccccc3nc2Nc2cccc(S(=O)(=O)N3CCCC3)c2)cc1 | 0 | 0 | 21µM | ? | 0 | 0
COc1ccc(C(=O)Nc2ccc(-c3n[nH]c(=S)o3)cc2)cc1OC | 0 | 0 | 0 | ? | 0 | -
CC1(C)Cc2c(C#N)c(NCCN3CCOCC3)nc(-c3ccco3)c2CO1 | 0 | 0 | ? | 0 | 0 | 0
NC(=O)COc1ccc2cc(-c3ccc(F)cc3)c(=O)oc2c1 | ? | ? | ? | 0 | ? | -
Cc1ccc(O)c(C2=Nc3ccccc3C2(C)C)c1 | ? | ? | ? | 12µM | 0 | 0
COc1ccc(C(=O)Nc2nc3ccc4nc(C)sc4c3s2)cc1 | 0 | 0 | 0 | 0 | 0 | 0
COc1ccc2c(c1)CCC/C2=N/OC(=O)c1ccccc1OC | 0 | 0 | 0 | 13µM | 0 | 0
CCN(CC)CC(=O)Nc1ccc2c(c1)Nc1ccccc1CC2 | ? | 0 | 0 | 12µM | 0 | 0
CN(C)S(=O)(=O)N1CCc2ccc(NC(=O)c3ccc(C(F)(F)F)cc3)cc2C1 | 0 | 0 | 9.2µM | 4.8µM | 0 | -
CCCSC1=N/C(=C\C=C\c2ccco2)C(=O)S1 | 0 | 0 | 0 | 11µM | 0 | 0
CC(=O)NCCNC(=O)c1ccc(-n2c(C)ccc2C)cc1 | ? | 23µM | ? | 0 | 0 | -
O=C(Nc1ccccc1)C1CCCCC1 | 0 | 0 | 0 | 0 | 0 | -
CC(C)(C)NC(=O)C(=O)NNC(=O)c1cccc([N+](=O)[O-])c1 | 0 | 0 | ? | ? | 0 | 0
C/C(=N\NC(=O)c1nnn(-c2nonc2N)c1-c1ccccc1)c1ccccc1O | 0 | 0 | 1.83µM | 0 | 0 | -
Cc1[nH]c2ccccc2c1/C=N/Nc1cccc(C(=O)O)c1 | 2µM | ? | ? | 2.69µM | 1.58µM | -
COc1cccc(C(=O)C2CCCN(C(=O)c3cccc(C#CC(C)(C)O)c3)C2)c1 (stereo unspecified) | 0 | 0 | 16µM | 0 | 0 | 0
COc1cccc(CNC(=O)C2CCN(S(=O)(=O)c3c(C)noc3/C=C/c3cccs3)CC2)c1 | - | - | - | 0 | - | 0
Cc1cccn2c1nc(=S)n2C(=O)c1ccco1 | 1.4µM | ? | ? | 0.67µM | ? | ?
SMILES | Rab9 promoter act | ELG1 genotoxic | ELG1 repair inh | FLuc modulator | NPC1 promoter act | SMN2 splice up
COC(=O)c1[nH]c2cc(C)ccc2c1NC(=O)CN1CCCc2ccccc21 | ? | 0 | ? | 24µM | ? | 0
COc1ccc(N=Cc2c(O)cc(C)oc2=O)cc1 | 0 | 0 | 0 | 12µM | 0 | 0
Cc1ccc(S(=O)(=O)Nc2cccc(-c3ccc(N4CCC(C)CC4)nn3)c2)s1 | - | - | - | 0.76µM | - | -
O=C(Nc1ccc(Cl)cc1)N1CCc2ccccc2C1 | 0 | 0 | 0 | ? | 0 | -
CC(=O)c1cccc(NC(=O)Nc2cccnc2)c1 | 0 | 0 | 3.66µM | ? | 0 | 0
COc1ccc(NC(=O)c2ccc(NC(=O)c3cccs3)cc2)cc1 | 0 | 21µM | ? | 0 | 0 | -
COc1cc(/C=C/c2nc3ccc([N+](=O)[O-])cc3s2)ccc1OCC(=O)O | 0 | 0 | 0 | 2.7µM | 0 | -
COc1cccc(Oc2nc(C)nc3c2oc2ccccc23)c1 | - | - | - | 0 | - | -
